# PubChem BioAssay AID588719 (Southern Research Specialized Biocontainment Screening …, 2011)
# Hit rate of the full screen: of about 1,500 compounds, about 920 (61%) were called active. The set was probably picked from earlier hits. The list shows a part of the results. Entries with a potency or affinity are not part of this list. Unmarked numbers belong to inactive results. The rule behind the calls is not given here.
# Experiment: Vero 76 cell cytotoxicity, dose response, cytotoxicity control for VEEV inhibitor project (AID 588719)
# Settings: Vero 76 cells viability, cytotoxicity counter-screen; series mostly up to 25 µM; viability: at the top concentration
row,SMILES,viability
1,Cc1ccccc1NC(=S)/C(=C(\[O-])c1ccc(C)c([N+](=O)[O-])c1)[n+]1ccccc1,97.6%
2,O=C(Nc1ccccc1)c1cccc(Cn2cc(C(F)(F)F)ccc2=O)c1,80.6%
3,Cc1cc(C(=O)NC2CCCc3c2cnn3-c2cccc(C)c2C)no1 (stereo not given),64.3%
4,CCOC(=O)C1C(=O)C(=O)N(C2CCCCC2)C1C(=O)OCC (stereo not given),99.2%
5,C/C(N)=C(/C#N)C(=O)COC(=O)c1cc(C)n(-c2ccc(F)cc2)c1C,76.3%
6,CCCn1c(SCC(=O)N(C)C2CCS(=O)(=O)C2)nc2sc3c(c2c1=O)CCC3 (stereo not given),73.6%
7,CN(C(=O)CCN1C(=O)/C(=C/c2ccccc2F)SC1=S)C1CCS(=O)(=O)C1 (stereo not given),97.8%
8,Cc1cccc(C)c1OCC(=O)N(Cc1cccs1)C1CCS(=O)(=O)C1 (stereo not given),88%
9,O=C(Cn1c(=O)sc2ccccc21)Nc1nc2c(s1)CCCC2,97.1%
10,NC(=O)CC(NC(=O)Cc1ccc(Br)cc1)c1ccc(N2CCC(Cc3ccccc3)CC2)c([N+](=O)[O-])c1 (stereo not given),75.1%
11,CCCCCCCCCC(=O)N[C@@H]1c2cc(OC)c(OC)cc2C[C@H]1OCc1ccccc1,81.8%
12,COc1ccccc1C(CNC(=O)CNC(=O)c1ccc(Cl)c(Cl)c1)N1CCCC1 (stereo not given),89%
13,CCCn1nc(NC(=O)c2cccs2)c2cc3cccc(C)c3nc21,83%
14,COc1ccc(/C=N/NC(=O)c2cc[n+]([O-])cc2)cc1OC,94.5%
15,CN(C)CCCN(C(=O)c1cc(-c2cccs2)nc2ccccc12)c1nc2ccc(F)cc2s1,81%
16,C/C(=N/OCO/N=C(/C)c1ccc(F)cc1)c1ccc(F)cc1,81.7%
17,C/C(=N\NC(=O)c1ccc(N/N=C(\C)c2ccc(O)cc2)cc1)c1ccc(O)cc1,86%
18,Cc1ccc(S(=O)(=O)C2(C(=O)NCc3ccccc3Cl)CC2)cc1,86%
19,Cc1ccccc1CN(C)C(C)C(=O)Nc1ccccc1F (stereo not given),92.6%
20,Cc1ccccc1NC(=NCCCN1CC1)Nc1ccccc1C,82.8%
21,O=C1C2CCCN2C(c2cccs2)N1c1ccc(Cl)cc1 (stereo not given),86.3%
22,C[C@@H]1CN([C@H](C)CO)C(=O)CCCn2nncc2CO[C@H]1CN(C)C(=O)C1CC1,102%
23,CC(C)[N+]1=C2C=CC=CC=C2SC12C([N+](=O)[O-])=CC(=[N+]([O-])[O-])C=C2[N+](=O)[O-] (stereo not given),84.7%
24,CCC(=O)N1CCN(c2ccc(Cl)cc2NC(=O)c2cccc([N+](=O)[O-])c2)CC1,99.8%
25,Cc1ccc(CS(=O)Cc2ccc(C(=O)N3CCN(c4cccc(C)c4C)CC3)o2)cc1 (stereo not given),97.3%
26,O=C(Nc1csc([N+](=O)[O-])c1)Nc1ccccc1Cl,82.5%
27,COc1ccc(Cl)cc1C=CC=Nc1ccc(S(N)(=O)=O)cc1,73.1%
28,N#Cc1cccc(NC(=O)CSc2n[nH]c(=O)[nH]c2=O)c1,90.3%

row,SMILES,viability
1,Cc1ccc(CN2CCCC(C(=O)c3ccc4c(c3)OCO4)C2)cc1C (stereo not given),87.6%
2,O=[N+]([O-])c1cccc(/C([O-])=C(/C(=S)Nc2cccc3ccccc23)[n+]2ccccc2)c1,103%
3,O=[N+]([O-])c1cccc(C([O-])=C(C(=S)Nc2cccc3ccccc23)[n+]2ccccc2)c1,93%
4,COc1ccc(N2CCCC2)c(NC(=O)c2ccc([N+](=O)[O-])o2)c1,97.5%
5,Cc1nc(N)[nH]c(=O)c1CCCNc1ccc([N+](=O)[O-])cc1,90.7%
6,C=CCNCCCCOc1ccc(OCc2ccccc2)cc1,92.5%
7,CCn1c(=O)c([N+](=O)[O-])c(NCc2ccc3c(c2)OCO3)c2ccccc21,86%
8,Cc1ccc(Nc2nc(=O)c3cccnc3s2)c(Br)c1,98.6%
9,CCN1C/C(=C\c2cc(OC)c(OC)c(OC)c2)C2=NN(c3ccccc3)C(c3cc(OC)c(OC)c(OC)c3)C2C1 (stereo not given),86.3%
10,CC(C)CN1C(=O)/C(=C(/C#N)C(=O)NC2CCCCC2)c2ccccc21,85.1%
11,Cc1ccc(SCCC(=O)Nc2nccs2)cc1,96.8%
12,COc1ccc(C(=O)NC2CCCc3c2cnn3-c2cccc(C)c2C)o1 (stereo not given),74.2%
13,Cn1c(CCN2CCCCC2)nc2cc(NC(=O)COc3ccc([N+](=O)[O-])cc3)ccc21,87.6%
14,COc1ccc(Cl)cc1S(=O)(=O)N1CCN(C(=O)c2n[nH]c(=O)c3ccccc23)CC1,86.1%
15,O=c1oc(C2(O)CCCCC2)cc2ccc(-c3ccc4[nH]ccc4c3)cc12,57%
16,O=C(C=Cc1cccc(Cl)c1)c1ccccc1,94.6%
17,Cc1cc(NC(=O)COC(=O)c2cc(S(=O)(=O)N(C)c3ccccc3)ccc2Cl)no1,92.1%
18,Cc1cc(NC(=O)C(C)SCC(=O)N(Cc2ccccc2)c2ccccc2)no1 (stereo not given),80.7%
19,O=C(O)c1cc(-c2ccc3ccccc3c2)nc2ccc(F)cc12,94.6%
20,Cc1nc(N)ncc1Sc1ccccc1,85.3%
21,O=C(CSc1nc2ccc(Cl)cc2[nH]1)c1cccs1,82%
22,O=C(/C=C/c1ccnc2ccccc12)c1cccs1,94.5%
23,COc1cccc(N2CCN(c3ccc(S(=O)(=O)N4CCN(C)CC4)cc3[N+](=O)[O-])CC2)c1,71%
24,CN1CCN(c2ccc(CNS(=O)(=O)c3ccccc3)cc2)CC1,91.8%
25,COc1ccc(N2CCN(CCCn3c(=S)[nH]c4ncccc4c3=O)CC2)cc1,86.2%
26,C#CCSc1nc(=O)c2cccnc2n1-c1ccc(C)cc1,102%
27,CCN(CC)CC(=O)Nc1ccc(/C(C)=N/NC2=NCCN2)cc1,87.9%
